Results published in PubChem BioAssay (NCATS).
Inconclusive results are not listed. Activity calls are given as the source filed them. Unless noted, the call rests on the fitted dose curve; in most records, active means well fitted curve in the direction sought with a large enough effect; inconclusive means small, poorly fitted or top-dose-only effect, or another doubt; inactive means no such curve, though single readings can be large; an effect the other way counts as inactive or inconclusive.

Tests used:
[1] = qHTS profiling of the MIPE4 collection as inhibitors of Plasmodium falciparum (DD2) proliferation (AID 743345; call rule not given here); details: P. falciparum Dd2 in erythrocytes, SYBR Green DNA, 72 h; at 28.5 µM (top of the series) unless noted
How it was run: (§1)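 Erythrocytes infected with P. falciparum (0.3% parasitemia, 2.5% hematocrit) incubated with compounds 72 h at 37 C, 5% CO2. Lysis with saponin/Triton buffer containing SYBR Green I, overnight at room temperature in the dark; DNA fluorescence (485/535 nm) normalised to 0.29 uM artemisinin and DMSO.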

[2] = qHTS profiling of the MIPE4 collection as inhibitors of Plasmodium falciparum (DD2) proliferation (Rep 2) (AID 743346; call rule not given here); details: P. falciparum Dd2 in erythrocytes, SYBR Green DNA, 72 h; at 28.5 µM (top of the series) unless noted
How it was run: as §1

[3] = qHTS profiling of the MIPE4 collection as inhibitors of Plasmodium falciparum (HB3) proliferation (AID 743347; call rule not given here;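 further: plate controls were DMSO vehicle wells for no effect and artemisinin wells for full effect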); details: P. falciparum HB3 in erythrocytes, SYBR Green DNA, 72 h; at 28.5 µM (top of the series) unless noted
How it was run: as §1

[4] = High-throughput drug toxicity screening in the BPDCN cell line Gen2.2 (AID 1224824; call rule not given here;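 further: cells exposed to compounds for 48 h before reading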); details: Gen2.2 BPDCN cells; at 45.8 µM (top of the series) unless noted
How it was run: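 CellTiter-Glo luminescence after 48 h compound exposure of Gen2.2 cells; percent activity set with DMSO as 100% and bortezomib (9.2 uM final) as 0%. Cells seeded at 500 per well, RPMI + 10% FBS, 37 °C.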

[5] = High-throughput drug toxicity screening in the BPDCN cell line Cal-1 (AID 1224825; call rule not given here); details: Cal-1 BPDCN cell viability, qHTS; at 45.8 µM (top of the series) unless noted
How it was run: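 500 Cal-1 cells/well, RPMI + glutamine + 10% FBS (phenol red-free); cpd added by pin tool; 48 h, 37C, 5% CO2; CTG 15 min RT, lumi read. Normalised: DMSO 100%, bortezomib 9.2 uM 0%.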

[6] = qHTS assay for measurement of the activity of small molecule inhibitors on Zika virus induced Caspase-3 activity in human iPSC derived neural progenitor cells (hNPCs) (AID 1224857); further: % of control where 0% means no effect; nearly all actives have a fitted effect of over 65% in size
How it was run: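 hNPCs seeded 350 cells/well, cultured 16–20 h; compounds added 1 h before ZIKV (2 FFU/cell), 37 C 6 h. Caspase-Glo 3/7 luminescence after 30 min RT; % inhibition from induction scaled to uninfected (0%) and infected (100%) wells.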

[7] = qHTS assay for measurement of the activity of small molecule inhibitors on Zika virus induced Caspase-3 activity in human astrocytoma cells (AID 1224859);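 further: plate controls were ZIKV-infected untreated cells for no effect and uninfected cells for full effect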
How it was run: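 Luminescence read-out (Caspase-Glo 3/7, 30 min RT) of caspase activity in SNB-19 cells infected 6 h with ZIKV, 2 FFU/cell, after 1 h compound pretreatment; % inhibition from induction normalised to uninfected (0%) and infected (100%) wells.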

[8] = qHTS Screen of the MIPE 4.0 Collection Against Ewings Sarcoma (RDES) (AID 1259252); further: nearly all actives have a fitted effect of over 35% in size; further: potency means the concentration at half of the fitted maximal effect
How it was run: (§2)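 Cells plated in serum-containing RPMI (5% FBS) and treated with compound dilutions for 48 h. Readout luminescent viability; normalization relied on vehicle (no inhibition) and media-only columns (full inhibition).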

[9] = qHTS Screen of the MIPE 4.0 Collection Against Ewings Sarcoma (TC71) (AID 1259253); further: nearly all actives have a fitted effect of over 40% in size; further: potency means the concentration at half of the fitted maximal effect
How it was run: as §2

[10] = qHTS Screen of the MIPE 4.0 Collection Against Ewings Sarcoma (EW8) (AID 1259255); further: nearly all actives have a fitted effect of over 35% in size; further: potency means the concentration at half of the fitted maximal effect;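 on viability: 100% = DMSO-treated cells and 0% = medium-only wells without cells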
How it was run: as §2

[11] = qHTS Screen of the MIPE 4.0 Collection Against Ewings Sarcoma (TC32) (AID 1259256); further: nearly all actives have a fitted effect of over 45% in size; further: potency means the concentration at half of the fitted maximal effect
How it was run: as §2

[12] = qHTS profiling of the MIPE4 collection as inhibitors of Plasmodium falciparum (3D7) proliferation (AID 743344; call rule not given here;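 further: scaled between DMSO vehicle wells and 0.29 µM artemisinin as full inhibition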); details: P. falciparum 3D7 in erythrocytes, SYBR Green DNA fluorescence, 72 h; at 28.5 µM (top of the series) unless noted
How it was run: as §1

[13] = qHTS profiling for inhibitors of Plasmodium falciparum (HB3) proliferation (AID 743324); details: Plasmodium falciparum HB3 blood-stage proliferation; at 28.7 µM (top of the series) unless noted;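 further: 100% = DMSO vehicle wells and 0% = artemisinin-treated control wells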
How it was run: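 P. falciparum HB3 grown in erythrocytes (0.3% parasitemia, 2.5% hematocrit final) with compound for 72 h at 37 C, 5% CO2. Parasite DNA detected by SYBR Green after saponin/triton lysis overnight; normalized to 0.29 uM artemisinin and DMSO.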

[14] = Identifying Small Molecule Inhibitors of Pancreatic Cancer Stem Cells (A278, Adherent) (AID 1259361);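 further: viability read after 48 h compound exposure; nearly all actives have a fitted effect of over 35% in size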
How it was run: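 Pre-formed 14-day tumor spheroids or adherent cells dosed and incubated 48 h, 37C, 5% CO2. Viability assessed by CellTiter-Glo.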

[15] = Identifying Small Molecule Inhibitors of Pancreatic Cancer Stem Cells (Panc1, Spheroid) (AID 1259359);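 further: potency means the concentration at half of the fitted maximal effect; compound exposure lasted 48 h before reading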
How it was run: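 Endpoint: ATP-based luminescence, 48 h drug exposure. Bortezomib at 9.2 uM final as full-kill control; DMSO vehicle as negative control; activity normalized between vehicle and cell-free wells.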

[16] = Identifying Small Molecule Inhibitors of Pancreatic Cancer Stem Cells (SN12C, Spheroid) (AID 1259360); details: Potency: SN12C spheroid viability;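 further: 100% = DMSO-treated cells and 0% = wells without cells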
How it was run: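 Spheroids grown 14 days in stem cell media on nonadherent hydrogel before screening; cells attached 4 h, then compound exposure 48 h at 37C, 5% CO2. CellTiter-Glo luminescence normalized to DMSO (no inhibition) and no-cell wells (full inhibition).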

Row | Structure (SMILES) | parasite growth remaining, % of DMSO control (lower = more inhibition) [1] [%] | parasite growth, % of control (lower = inhibition) [2] [%] | growth, % of control [3] [%] | cell viability, % of control (lower = more cytotoxic) [4] [%] | viability (% of control) [5] [%] | Potency [6] | Potency [7] | Potency [8] | Potency [9] | Potency [10] | Potency [11] | parasite growth, % of DMSO control [12] [%] | remaining proliferation (% of control), lower = more inhibition [13] [%] | IC50 (viability decrease) [14] | Potency [15] | Potency [16]
1 | CC1(C)C(N(O)C(=O)Nc2ccc(Cl)cc2)N(c2ccc(Cl)cc2)C(=O)N1CC(=O)NN=CC=Cc1ccc([N+](=O)[O-])o1 (stereo not given) | 9.75 | 18.3 | 7.55 | 3.85 | 2.85 | inactive | inactive | 26.4 µM (active) | 18.7 µM (active) | 14.8 µM (active) | 18.7 µM (active) |  |  |  |  | 
2 | C#CCN(C)CC1=Cc2ccccc2Oc2ccccc21 | 76.6 | 63.1 | 25.1 | 124 | 98 | inactive | inactive | inactive | inactive | inactive |  | 51.9 |  |  |  | 
3 | Cc1cn([C@@H]2C[C@@H](O)[C@H](CO)O2)c(=O)[nH]c1=O |  |  |  | 159 | 69.5 | inactive | inactive | inactive |  |  |  |  |  |  |  | 
4 | N#CC1(c2cccc(C(=O)Nc3cc(Oc4ccc5nc(NC(=O)C6CC6)sc5n4)ccc3F)c2Cl)CC1 | 28.8 | 30.3 | 9.87 | 7.3 | 43.3 | inactive | inactive | 16.6 µM (active) | 16.6 µM (active) | 20.9 µM (active) |  | 14.7 |  |  |  | 
5 | CN(CC=CC#CC(C)(C)C)Cc1cccc2ccccc12 | 79.2 | 14.9 | 14.6 | 194 | 115 | inactive | inactive | inactive | inactive | inactive |  | 15 |  |  |  | 
6 | CC1(COc2ccc3c(c2)ncn3-c2ccc3cccc(N4CCC(N)CC4)c3n2)COC1 | 6.71 | 14.5 | 4.9 | 5.87 | 3.06 | inactive | inactive | inactive | inactive |  | inactive | 5.45 |  |  |  | 
7 | COc1cc2ncn(-c3cc(OCc4ccccc4S(C)(=O)=O)c(C#N)s3)c2cc1OC | 103 |  | 90.8 | 146 | 95.9 | inactive | inactive | 16.6 µM (active) | 3.32 µM (active) | inactive |  |  |  |  |  | 
8 | C=C[C@@H]1CN2CCC1C[C@@H]2C(O)c1ccnc2ccc(OC)cc12 (stereo not given in full) | 9.53 | 12 | 3.29 | 130 | 86 | inactive | inactive | 3.72 µM (active) | 4.18 µM (active) |  | 1.18 µM (active) | 8.37 | 2.91 |  |  | 
9 | Cc1ccc(NC(=O)c2cccc(N(C)C)c2)cc1NC(=O)c1ccc(O)cc1 | 87.3 | 55.2 | 31.2 | 81.9 | 5.55 | inactive | inactive | 0.118 µM (active) | 0.526 µM (active) |  | 1.05 µM (active) | 35.6 |  |  |  | 
10 | COc1ccc(-c2cc(=O)c3c(O)cc(O[C@@H]4O[C@H](CO[C@@H]5O[C@@H](C)[C@H](O)[C@@H](O)[C@@H]5O)[C@@H](O)[C@H](O)[C@@H]4O)cc3o2)cc1O | 28.6 | 33.2 | 23.4 | 93 | 111 | inactive | inactive | 18.7 µM (active) | 18.7 µM (active) |  | 26.4 µM (active) | 30.1 |  |  |  | 
11 | CC(C)Oc1cc(Nc2nc(N[C@@H](C)c3ccc(F)cn3)ncc2Cl)[nH]n1 | 10.8 |  | 14.7 | 93 | 15.5 | inactive | inactive | 16.6 µM (active) | 16.6 µM (active) |  | 16.6 µM (active) | 9.44 | 3.28 | 13.2 µM (active) |  | 
12 | O=c1[nH]c(=O)n([C@H]2C[C@@H](O)[C@@H](CO)O2)cc1C(F)(F)F | 62 | 91.9 | 36.7 | 118 | 13.9 | inactive | inactive | 5.26 µM (active) | 1.87 µM (active) |  | 1.32 µM (active) | 62.3 |  |  |  | 
13 | Cc1ccc(C(=O)N(CCCN)[C@@H](c2nc3cc(Cl)ccc3c(=O)n2Cc2ccccc2)C(C)C)cc1 | 7.03 | 13.3 | 6.88 | 4.1 | 3.23 | inactive | inactive | 0.0017 µM (active) | 0.0019 µM (active) |  | inactive | 4.61 | 0.0585 | 0.0047 µM (active) | 0.003 µM (active) | 
14 | CC(=O)O[C@]1(C(C)=O)CC[C@H]2[C@@H]3C=C(Cl)C4=CC(=O)[C@@H]5C[C@H]5[C@]4(C)[C@@H]3CC[C@@]21C | 22.5 | 18.7 | 20.1 | 42.4 | 18 | inactive | inactive | 9.35 µM (active) | 13.2 µM (active) |  | 16.6 µM (active) | 21.6 |  |  |  | 
15 | CC(C)(O)CC(=O)NCCn1ccc2ncnc(Nc3ccc(Oc4cccc(C(F)(F)F)c4)c(Cl)c3)c21 | 18.3 | 23 | 9.01 | 75.3 | 61.4 | inactive | inactive | 0.935 µM (active) | 26.4 µM (active) |  | 26.4 µM (active) | 11.6 |  |  |  | 
16 | Cc1nn(Cc2ccccc2Cl)c(C)c1CN(C)CC(O)COc1ccc(Cl)cc1 (stereo not given) | 18.8 | 16.7 | 7.87 | 18 | 53.4 | inactive | inactive | 23.5 µM (active) | 23.5 µM (active) |  | 23.5 µM (active) | 9.8 | 8.74 |  |  | inactive
